Experimental data taken from PubChem BioAssay AID2314 (National Center for Advancing Translational Sciences (NCATS), 2010).
Hit rate of the full screen: of about 300,000 compounds, about 37,000 (12%) were called active. This is one part of a sample in which actives are shown more often than they occur. A number with no mark means an inactive call. Cut-off read from the data, not from the text of the source: active = max response mostly above about 13% (no sharp cut-off); inactive = mostly below about 14%.

test: Cycloheximide Counterscreen for Small Molecule Inhibitors of Shiga Toxin; details: cell reporter, cycloheximide protein synthesis inhibition counterscreen; active compounds read high; note: read at 38.3 µM for the half of the compounds with a filed dose; 0% is about no effect

SMILES | max response
CN(C)Cc1c(C(=O)N/N=C/c2ccccc2OCc2ccc(F)cc2)nnn1-c1nonc1N | -5.05%
COc1cc(/C=N/Nc2ccc(C)cc2)cc(Br)c1O | 7.52%
Cc1cn(C2OC[C@@H](O)[C@@H]2CO)c(=O)[nH]c1=O (some centres not stated) | -1.7%
Cc1ccc(S(=O)(=O)NCC(=O)Nc2ccc3c(c2)OCCO3)cc1 | 6.27%
CSc1ncccc1C(=O)Nc1ccc(C)cn1 | 9.66% (active)
CCOC(=O)Nc1ccc2c(c1)N(C(=O)CCCl)c1ccccc1[S@]2=O | 4.2%
Cc1cc(C)cc(C(=O)NCCN2CCOCC2)c1 | -3.62%
CC(C)c1cc(C(=O)N/N=C/c2ccoc2)c(O)c(C(C)C)c1 | 6.52%
COc1ccc(C(C(=O)NC2CCCC2)N(CCCO)C(=O)Cn2nnc(-c3ccc(C)o3)n2)cc1 (configuration not stated) | -4.49%
COc1c(O)ccc2c1CN1CCc3cc4c(cc3C1C2)OCO4 (configuration not stated) | -3.13%
CS(=O)(=O)N(CC(=O)N/N=C/c1ccccn1)c1ccc(Oc2ccccc2)cc1 | 8.35%
COc1cc(C(C(=O)NC2CCCC2)N(C(=O)c2ccco2)c2ccccc2C(C)=O)cc(OC)c1OC (configuration not stated) | 3.6%
CCOc1cc(C)ccc1OCc1nnc(SCC(=O)Nc2cccc(C(=O)O)c2)n1-c1ccccc1 | 3.69%
COc1ccccc1CNC(=O)C1CCN(S(C)(=O)=O)CC1 | -1.24%
O=C(Nc1ccc(C(=O)O)c(O)c1)c1ccccc1 | -3.21%
COc1ccc(CCNC(=O)C2CCCN(Cc3nc(-c4cccc(Cl)c4)oc3C)C2)cc1OC (configuration not stated) | 6.92%
CS(=O)(=O)Nc1cccc(-c2cn3ccccc3n2)c1 | 19.3% (active)
Cc1c(Cl)cccc1NC(=O)NCc1ccc(C)n1C | -4%
O=C(CNC(=O)c1cc2c(s1)CCC2)Nc1ccccc1Br | 28.4% (active)
COc1ccc(-c2cn3ccc(C)cc3n2)cc1 | -1.85%
O=C(COC(=O)/C=C/c1cn(-c2ccccc2)nc1-c1cccnc1)Nc1ccc(Cl)cc1Cl | 3.3%
Cc1ccc2c(c1)N(S(=O)(=O)c1cc(-c3cc(C)no3)ccc1C)CCO2 | 1.76%
COc1cc(CCC(=O)Nc2ccncc2Cl)cc(OC)c1OC | -2.42%

SMILES | max response
C=CCNC(=O)/C=C/c1ccc(C(C)C)cc1 | 57.7% (active)
CC(C)[C@H](NC(=O)N1CCn2c1nc1ccccc12)C(=O)NCCc1ccccc1 | 11.9%
Cc1ccc(S(=O)(=O)c2nnn3c2nc(N2CCN(c4ccccn4)CC2)c2ccccc23)cc1 | -2.94%
CN(c1cccc(NC(=O)Nc2ccc(Cl)cc2)c1)S(C)(=O)=O | 36.6% (active)
O=S(=O)(c1ccccc1)c1nc(-c2ccccc2)oc1NCCCN1CCOCC1 | -2.06%
O=C(c1ccc2nc(N3CCOCC3)sc2c1)N1CCN(c2ccc(Cl)cc2)CC1 | 1.7%
O=C1CC(C(F)(F)C(F)(F)C(F)(F)C(F)(F)F)=Nc2ccccc2N1 | 1.33%
CCOC(=O)c1c(Cc2ccc(Cl)cc2)c[nH]c1C | 26.8% (active)
CCOc1ccc(/C=N/Nc2nncc(-c3ccccc3)n2)cc1OC | 5.88%
O=C(Nc1ccc(S(=O)(=O)Nc2ncccn2)cc1)C12CC3CC(CC(C3)C1)C2 | 1.99%
COc1ccc2oc(=O)c(C(=O)N3CCCc4ccccc43)cc2c1 | 0.681%
C=CCc1cccc2cc(C(=O)OCC)c(=O)oc12 | -2.44%
Cn1nc(C(F)(F)F)c(C(=O)Nc2cccc(C(F)(F)F)c2)c1SCc1ccc(Cl)cc1 | -3.55%
CCc1ccc(NC(=O)Cn2nnc(C(=O)NCc3ccc(OC)cc3)c2N)cc1 | -3.14%
CN(Cc1ccccc1)C(=O)CSc1nc2ccccc2[nH]1 | 39.7% (active)
Cc1ccc(C(NC(=O)N2CCCC2)C(Cl)(Cl)Cl)cc1F (configuration not stated) | 10.7%
Cc1cc(C)nc(N/N=C/c2c(CO)cnc(C)c2O)n1 | -2.74%
COCCNC(=S)N(CCc1c(C)[nH]c2ccc(C)cc12)Cc1cccnc1 | -0.385%
CCCCC(=O)Nc1ccc(C(=O)NCCCn2ccnc2)cc1 | 3.08%
C/C(=N\NC(=O)c1ccc(NS(=O)(=O)c2cccs2)cc1)c1ccc2ccccc2c1 | 7.4%
CCCCn1c(=S)[nH]c2cc(S(=O)(=O)N3CCCCC3)ccc21 | -3.25%
O=C(N/N=C\c1cc(Br)c(Br)o1)C1COc2ccccc2O1 (configuration not stated) | 9.2%
Cc1cccc(N2CCC(NCc3c(C(=O)N4CCCCC4)nc4c(C)cccn34)CC2)c1 | -4.59%

SMILES | max response
Cc1nn(-c2ccccc2)c(Cl)c1/C=N/NC(=O)c1nn(C)cc1[N+](=O)[O-] | 30.2% (active)
COc1ccc(Nc2ncnc3sc(-c4ccccc4)cc23)c(OC)c1 | 7.7%
Cc1ccc(OCc2n[nH]c(=S)n2-c2ccccc2)cc1 | -8.01%
Cc1ccc(-n2c(SCC(=O)N3CCC(C(=O)O)CC3)nc3ccccc3c2=O)cc1C | 25.2% (active)
C/C(=N\NC(N)=S)c1ccncc1 | -1.83%
COCc1cc(C)nc(SCC(=O)Nc2cccc(C)c2)c1C#N | 5.77%
CN(C)CCSc1nc(N)c2c3c(sc2n1)COC(C)(C)C3 | -2.73%
COc1ccc(/C(C)=N\NC(=O)c2ccc(-c3ccccc3)cc2)c(F)c1 | 0.503%
C/[N+]([O-])=C\c1ccc([N+](=O)[O-])o1 | 8.46%
O=C(NCCS(=O)(=O)c1ccc(Br)cc1)c1ccccc1Cl | -3.1%
CCNc1ccc(C(=O)OCC(=O)N2c3ccccc3NC(=O)C2(C)C)cc1[N+](=O)[O-] | -4.72%
Cc1nc(-c2ccc([N+](=O)[O-])cc2)c(-c2ccccc2)o1 | -2.35%
CC1(C)Oc2ccc3ccc(=O)oc3c2/C(=N/O)C1=O | 7.27%
O=Cc1ccc(OCc2cn3ccccc3n2)cc1 | 31.8% (active)
COc1ccc(NC(=O)C2CCC(CNC(=O)[C@@H]3Cc4ccccc4CN3)CC2)cc1 (some centres not stated) | 15.5%
Cc1ccc(NC(=O)c2ccc(S(=O)(=O)NCC3CCCO3)cc2)cc1C (configuration not stated) | 9.52%
N#CC1(C#N)C(C(=O)C23CC4CC(CC(C4)C2)C3)C12CCOCC2 (configuration not stated) | 2.45%
O=C(CN1CCN(c2ccccc2F)CC1)c1ccc2c(c1)OCO2 | 16.8% (active)
CO/N=C/CC(=O)c1ccc(OC)cc1 | 49.2% (active)
O=c1ccc2cc(S(=O)(=O)NCCCc3ccccc3)ccc2[nH]1 | 0.781%
Cc1cc(C(=O)OCC(=O)Nc2nnc(C(C)C)s2)c2ccccc2n1 | -2.56%
O=C(CNC(=O)OCc1ccccc1)Oc1cc2oc(=O)cc(-c3ccccc3)c2cc1Cl | 7.2%
Cc1cccc(CSc2nnc(C)c(=O)n2N)c1 | -1.39%

SMILES | max response
Oc1c(Cl)cc(Cl)cc1/C=N/c1ncn[nH]1 | -3.31%
Cc1cccc(N2CCN(S(=O)(=O)c3ccc4[nH]c(=O)c(=O)[nH]c4c3)CC2C)c1 (configuration not stated) | -2.14%
Cc1ccc(OCC(=O)Nc2ccc(C(=O)O)cc2NC(=O)COc2ccc(C)c(C)c2)cc1C | 7.55%
CCCN1CCn2c3c(c4cc(Br)ccc42)CCCC31 (configuration not stated) | 25.3% (active)
COc1cc2c(cc1OC)C(C(=O)NCc1ccco1)C1c3ccccc3CCN1C2=O (configuration not stated) | -2.13%
COc1ccc(NS(=O)(=O)c2cc(C(=O)Nc3ccccc3C(=O)O)ccc2C)cc1 | 1.17%
CCOC(OCC)OCC | 6.84%
CC(=O)NS(=O)(=O)c1ccc(N/C(N)=N/c2nc(C)cc(C)n2)cc1 | -0.472%
Cc1nc(-c2ccc(Cl)cc2)sc1C1(C)CC(c2ccccc2F)=NO1 (configuration not stated) | 20.7% (active)
CCCCCCSc1nsc(N)n1 | 23.1% (active)
CCc1ccc(NC(=O)Cn2ncn3c(cc4ccccc43)c2=O)cc1 | -4.36%
O=C(COC(=O)Cn1cnc2ccccc2c1=O)NCC12CC3CC(CC(C3)C1)C2 | -1.91%
CC1CN(C(=S)Nc2ccc(Br)cc2Cl)CC(C)O1 (configuration not stated) | 0.924%
O=C(NCN1CCN(CCO)CC1)c1cnccn1 | -4.08%
CCOC(=O)Cc1csc(NC(=O)CSc2nc(C)cc(=O)[nH]2)n1 | -1.4%
CCOc1ncccc1C(=O)NCCc1ccc(OC)cc1 | -4.4%
COc1ccccc1N1CC(C(=O)Nc2nnc(SCC(=O)NC(C)C)s2)CC1=O (configuration not stated) | -0.494%
Cc1ccc(C(=O)Nc2nnc(C3=COCCO3)o2)cc1C | 14.8% (active)
O=C(Cc1coc2ccc3ccccc3c12)NCc1cccs1 | 11.8% (active)
CCOC(=O)CSc1nnc(NC(=O)c2cccc(S(=O)(=O)N3CCCC3)c2)s1 | -1.74%
COC(=O)c1cccc(N(C(=O)CNC(=O)c2cccs2)C(C(=O)NCC2CCCO2)c2ccc(OC)c(OC)c2)c1 (configuration not stated) | -3.34%
CCOc1cc(-c2noc(CCCC(=O)NC3CCCCC3)n2)ccc1OC | -3.29%
CCOc1ccc(-n2c(N)c(C(=O)NCC3CCCO3)sc2=S)cc1 (configuration not stated) | -1.47%
